Source: PubChem (National Center for Advancing Translational Sciences (NCATS))
Most compounds without a hit are left out; they make up all but 22% or so of the library.
LmPK inh: inhibitors of Leishmania mexicana pyruvate kinase. Q27686. purified LmPK, Kinase-Glo ATP luminescence, 1 h. Potency, µM (series often up to 57.5 µM), without a hit: at the top dose activity change, negative = inhibition, actives largely listed as inhibitors. actives 0.37% (n = 290,000). AID 1721; further: potency means the concentration at half of the fitted maximal effect; on the % scale 0 is the no-effect control and ±100 the full control effect
Target sequence (Q27686 whole entry, looked up): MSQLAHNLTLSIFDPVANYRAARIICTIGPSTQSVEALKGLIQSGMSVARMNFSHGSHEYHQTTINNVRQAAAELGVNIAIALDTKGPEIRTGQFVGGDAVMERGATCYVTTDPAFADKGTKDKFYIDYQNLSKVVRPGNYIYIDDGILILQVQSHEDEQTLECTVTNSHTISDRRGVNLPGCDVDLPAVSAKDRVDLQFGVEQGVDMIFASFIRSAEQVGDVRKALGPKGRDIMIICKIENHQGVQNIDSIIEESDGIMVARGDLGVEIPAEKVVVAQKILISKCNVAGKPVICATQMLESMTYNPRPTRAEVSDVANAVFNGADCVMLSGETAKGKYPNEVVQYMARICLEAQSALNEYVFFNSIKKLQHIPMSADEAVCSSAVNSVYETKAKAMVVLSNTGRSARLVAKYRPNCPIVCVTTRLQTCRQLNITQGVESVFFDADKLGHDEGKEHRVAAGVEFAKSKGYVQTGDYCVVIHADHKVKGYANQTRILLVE
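0.1 nM LmPK, 0.5 mM PEP, 0.1 mM ADP; 50 mM imidazole pH 7.2, 7 mM MgCl2, 50 mM KCl; 1 h RT. Kinase-Glo luminescence readout, normalized to no-enzyme (full inhibition) and uninhibited wells.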
Pf growth 48h: P. falciparum growth inhibition at 48 hours (one generation); Potency, µM (series often up to 28.7 µM), inactives show at the highest dose activity change, negative = inhibition, usual class: inhibitors; AID 504832; P. falciparum luciferase growth in erythrocytes, 48 h; actives 5.9% (n = 310,000); further: potency means the concentration at half of the fitted maximal effect; on the % scale 0 is the no-effect control and ±100 the full control effect
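A one-generation exposure of luciferase-tagged malaria parasites in RPMI 1640/Albumax erythrocyte culture, 37 C and 5% CO2. Inhibition is inferred from decreased luminescence after adding detection reagent.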
Pf growth 96h: P. falciparum growth inhibition at 96 hours; P. falciparum luciferase reporter growth, 96 h; Potency, µM (doses to about 28.7 µM), for inactives: at the top dose activity change, negative = inhibition, most hits filed as inhibitors; actives 6.9% (n = 320,000); AID 504834; further: potency means the concentration at half of the fitted maximal effect; on the % scale 0 is the no-effect control and ±100 the full control effect
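Cell-based qHTS: luciferase-tagged P. falciparum in erythrocytes (2% hematocrit, 0.05% parasitemia final) incubated with compounds for 96 hours, 37 C, 5% CO2; luciferase detection reagent then added and luminescence measured.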
Cycloheximide cs: counter-screen hit for Shiga toxin inhibitors, cycloheximide; cell reporter, cycloheximide protein synthesis inhibition counterscreen; max response, %; actives 12% (n = 300,000); AID 2314; in the data active means max response mostly above about 13%, no sharp cut-off; inactive means mostly below about 14%; further: read at 38.3 µM for the half of the compounds with a filed dose; 0% is about no effect
Shiga inhibitor: Shiga toxin inhibition. Vero cells, Shiga toxin protein synthesis inhibition reporter. inhibition, % at 38.7 µM. actives 9.2% (n = 290,000). AID 2315; in the data active means inhibition mostly above about 28%, no sharp cut-off; inactive means mostly below about 43%; further: 0% is about no effect
* hit, by the source's call; i = inactive; ? = inconclusive; . = not tested or not shown; + = active, no number. Unless noted, the call rests on the fitted dose curve; in most records, active means well fitted inhibition curve with a large enough effect; inconclusive means small, poorly fitted or top-dose-only effect, or another doubt; inactive means no such curve, though single readings can be large or run the other way.

SMILES	LmPK inh	Pf growth 48h	Pf growth 96h	Cycloheximide cs	Shiga inhibitor
CCOC(=O)[C@H]1[C@H]2COc3ccccc3[C@@H]2N2C(=O)c3cc(OC)ccc3NC(=O)[C@@]12C	.	5.2µM*	?	.	.
O=C(NCCc1csc(-c2cccnc2)n1)c1ccc(Br)o1	1%	?	8.3µM*	4	-5
Cc1nc2sc(C(c3ccco3)N3CCN(C(c4ccccc4)c4ccccc4)CC3)c(O)n2n1 (configuration not stated)	-5%	1.7µM*	?	4	-7
CCOC(=O)C1CCN(c2ncnc3c2cnn3-c2ccc(Cl)cc2)CC1	1%	-8%	-3%	-2	8
Cc1cc(C(=O)Nc2ccc(Br)cc2)c2ccccc2n1	9%	45%	20%	-2	.
CCOc1ccccc1NC(=O)Cn1c(=O)n(-c2ccc(OC)cc2OC)c(=O)c2c(C)c(C(=O)N(CC)CC)sc21	5%	?	-26%	-2	-12
Cc1cc(OCC(=O)Nc2cc(C(C)(C)C)on2)ccc1[N+](=O)[O-]	1%	14%	?	5	12
Cc1ccc(-n2c(=O)[nH]c3c(C(N)=O)nc(CC(C)C)nc32)cc1	3%	?	1.7µM*	-2	10
Cc1cc(OC(C)C(=O)N2CCN(c3ccc(F)cc3)CC2)c2c(C)cc(=O)oc2c1 (configuration not stated)	-1%	?	-15%	15	-4
COc1ccc(NC(=O)C2CCCN(C(=O)Nc3ccc(OC)cc3)C2)cc1 (configuration not stated)	-1%	22%	10µM*	9	-2
COc1ccc(-c2nc3ccc(C)cn3c2NCc2ccccc2)cc1SC1CCCCC1	.	10µM*	6.6µM*	.	.
O=C(c1cccc(S(=O)(=O)N2CCOCC2)c1)N(CCO)Cc1ccccc1	2%	34%	41%	1	10
CN(C)S(=O)(=O)c1cccc(NC(=O)C2Cc3ccccc3CN2C(=O)c2ccco2)c1 (configuration not stated)	5%	?	?	21*	69*
O=C(CCCN1C(=O)c2ccccc2C1=O)NCCCN1CCOCC1	-1%	-4%	.	-1	-6
CCOc1ccc(NC(=O)CNC(=O)c2cccs2)cc1	-1%	31%	0%	13	42
Cc1ccc(NC(=O)Nc2ccon2)cc1Cl	0%	51%	-12%	28*	50*
CN1CCN(CC(=O)N2c3ccccc3C(C)(c3ccccc3)CC2(C)C)CC1 (configuration not stated)	2%	?	10µM*	-5	-4
O=C1c2sc3nc4c(c(=O)n3c2C(=O)N1c1ccccc1)CCC4	-23%	?	?	6	47*
O=C(Nc1sc2c(c1C(=O)O)CCCCC2)c1cccs1	-9%	228%	403%	66*	129*
CC(C)C(NC(=O)c1ccco1)C(=O)OCC(=O)N1CC(=O)Nc2ccccc21 (configuration not stated)	.	34%	-2%	.	.
Cc1ccc(NCc2nnc(SCC(N)=O)n2CC2CCCO2)c(C)c1 (configuration not stated)	3%	-9%	13µM*	1	12
C#CCOC(=O)CN1C(=O)c2cccc3cccc(c23)C1=O	12%	9%	?	18*	41
Cc1ccc(C(=O)N=c2sccn2C)o1	-3%	11%	-16%	7	-5
O=C(Oc1cccc(-c2cnc3ccccc3n2)c1)c1ccco1	9%	332%	89%	45*	49
COc1cccc(NC(=O)C2CCCCC2)c1	6%	83%	?	29*	44*
SMILES	LmPK inh	Pf growth 48h	Pf growth 96h	Cycloheximide cs	Shiga inhibitor
COCCN(Cc1ccccc1)C(=O)c1cc(-c2ccc(OC)c(OC)c2)nc2ccccc12	0%	9.3µM*	?	4	-2
CC(=O)C1=C(C)Nc2ncnn2C1c1cccc(Br)c1 (configuration not stated)	-1%	.	?	2	-7
C[C@@H]1[C@H](O)C[C@@]23COC(=O)C2=CCCC3[C@@]1(C)CCC1COC(=O)C1 (some centres not stated)	.	0.0033µM*	0.0026µM*	.	.
Cc1ccccc1NC(=O)c1nc(S(C)(=O)=O)ncc1Cl	-5%	1%	13µM*	42*	48*
COc1ccc(C(=O)c2coc3ccc(O)cc23)cc1	-4%	-31%	-6%	46*	43*
Cc1nn(CC(=O)NC2CCC(C)CC2)c(C)c1[N+](=O)[O-] (configuration not stated)	.	23%	-6%	.	.
CC1CCN(S(=O)(=O)c2cc(F)ccc2CN2C(=O)c3cccnc3C2=O)CC1	-3%	2%	34%	-4	-7
CCn1cc(CNC(=O)c2cccc([N+](=O)[O-])c2)c(C)n1	-3%	16%	372%	20	-8
COc1ccc(-c2noc(CN(C)C(=O)c3ccoc3C)n2)cc1	-2%	19%	?	24*	25
CCN(CC(=O)Nc1ccc2c(c1)OCCO2)C(=O)CCOc1ccccc1	.	20%	10%	.	.
O=c1c2ccccc2nc2sc(Nc3cccc4ccccc34)nn12	.	-11%	?	.	.
O=[N+]([O-])c1nn(-c2ccc3c(c2)OCCO3)n(O)c1=NCCCO	-3%	24%	42%	18*	48*
Cc1cccc(Cn2ncc(Cl)c(Cl)c2=O)c1	1%	16%	9%	24*	32
O=C(CSCc1cc(=O)n2ccsc2n1)Nc1ccc(F)cc1	-13%	9%	?	-9	18
CCn1c(=O)c2c(n3c(=S)[nH]nc13)-c1ccccc1CC21CCCCC1	14µM*	-2%	2%	-6	-3
O=C1C2C3C=CC(C3)C2C(=O)N1c1ccc(-c2nc3ccccc3o2)cc1 (configuration not stated)	-9%	165%	3%	29*	110
Cc1ccc(/C=C/C(=O)Nc2nc3ccccc3[nH]2)cc1	-5%	179%	8%	37*	35*
COc1ccccc1NC(=O)Nc1nnc(C(C)C)s1	3%	100%	126%	51*	75*
O=C(Oc1ccc2ccccc2c1)c1ccco1	-9%	1%	-9%	20*	33
COc1cc(C(=O)Nc2nc(-c3ccc(Cl)cc3)c(C)s2)ccc1OCC(=O)Nc1ccc(F)cc1	14%	?	4.1µM*	0	-2
